# Records with an inconclusive call do not appear. The source made the active and inactive calls. Calls follow the shape of the full dose curve.
# Biological target: Peroxisome proliferator-activated receptor delta (Homo sapiens) (UniProt Q03181)
# Assay: qHTS assay for small molecule agonists of peroxisome proliferator-activated receptor delta signaling (AID 588534);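 also: 0% = DMSO basal wells and 100% = positive control agonist at 10 µM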
# Settings: HEK293T PPARdelta-UAS-bla, beta-lactamase ratio, 18 h; series mostly up to 76.7 µM; activation: at the top concentration
# How it was run: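 Reporter cells were plated and held 5 hrs at 37 C before compounds were added. After 18 hrs at 37 C, CCF4 dye was loaded for 2 hrs at RT and fluorescence measured.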
# Sequence of Peroxisome proliferator-activated receptor delta (Homo sapiens) (Q03181 whole entry, looked up): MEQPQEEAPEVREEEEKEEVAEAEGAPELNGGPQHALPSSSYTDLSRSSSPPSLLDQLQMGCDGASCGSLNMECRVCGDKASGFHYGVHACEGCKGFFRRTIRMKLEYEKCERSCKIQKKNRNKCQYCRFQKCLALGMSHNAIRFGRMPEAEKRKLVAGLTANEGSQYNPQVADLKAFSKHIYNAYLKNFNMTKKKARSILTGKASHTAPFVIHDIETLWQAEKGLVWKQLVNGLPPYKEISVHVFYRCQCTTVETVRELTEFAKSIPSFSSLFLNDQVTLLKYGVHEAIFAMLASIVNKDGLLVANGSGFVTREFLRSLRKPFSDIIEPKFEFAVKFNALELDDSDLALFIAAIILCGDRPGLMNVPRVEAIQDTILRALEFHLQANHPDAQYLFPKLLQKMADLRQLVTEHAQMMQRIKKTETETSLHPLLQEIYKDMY
Compound,outcome,activation
COCC(=O)O,inactive,–
CCCCCCCCCCCCN,–,1.33% (inactive)
Cc1ccc(C(C)(C)C)cc1,–,1.93% (inactive)
CSC(=O)c1cccc2nnsc12,–,7.1% (inactive)
NC(=O)c1ccccc1[N+](=O)[O-],–,9.96% (inactive)
CC(C)C=O,–,0.0575% (inactive)
Clc1cc(Cl)cc(Cl)c1,–,6.75% (inactive)
O=[N+]([O-])c1cccc(I)c1,–,-2.66% (inactive)
O=C1CCCCC1,–,8.74% (inactive)
COCCOC(=O)c1ccccc1C(=O)OCCOC,–,10.3% (inactive)
ICCc1ccccc1,–,2.06% (inactive)
O=CC(=O)c1ccccc1,–,12.3% (inactive)
CCOC(=O)C(C)C(C)=O (centres undefined),–,10% (inactive)
O=C(Cl)c1ccc([N+](=O)[O-])cc1,–,-1.98% (inactive)
c1ccsc1,–,0.747% (inactive)
c1ccc2n[nH]nc2c1,–,3.95% (inactive)
Cc1cc(C)cc(O)c1,–,0.738% (inactive)
CCC(C)c1ccccc1O (centres undefined),inactive,–
Oc1cc2c(cc1O)[C@H]1c3ccc(O)c(O)c3OC[C@@]1(O)C2,–,-4.97% (inactive)
Cc1cc(C(=O)O)ccc1[N+](=O)[O-],–,-9.84% (inactive)

Compound,outcome,activation
CC=C(Cl)Cl,–,0.326% (inactive)
OCCOCCOCCOCCOCCO,–,0.347% (inactive)
CCCCC(=O)N(C)C,–,9.07% (inactive)
CNc1ccccc1,–,-5.3% (inactive)
O=C(O)/C=C/c1ccc(/C=C/C(=O)O)cc1,–,-6.73% (inactive)
COC(OC)(C(=O)c1ccccc1)c1ccccc1,–,7.67% (inactive)
CC(O)COC(C)(C)C (centres undefined),–,-6.57% (inactive)
CC(C)S,–,-4.95% (inactive)
CN(C)C(=O)Nc1ccccc1,–,-0.0648% (inactive)
c1ccc2ncccc2c1,–,-15% (inactive)
S=C(NC1CCCCC1)NC1CCCCC1,–,-2.85% (inactive)
O=Cc1ccc(Cl)c(Cl)c1,–,-2.61% (inactive)
O=Cc1ccc(Cl)cc1,–,6.39% (inactive)
CCCCCNCCCCC,inactive,–
O=[N+]([O-])c1cccc(Cl)c1,–,-6.37% (inactive)
Clc1nc2ccccc2nc1Cl,–,-0.829% (inactive)
c1cc2c3c(c1)ccc1cccc(c13)C2,–,4.33% (inactive)
O=C1OC2(c3cc(Br)c(O)c(Br)c3Oc3c2cc(Br)c(O)c3Br)c2c(Cl)c(Cl)c(Cl)c(Cl)c21,–,-13.2% (inactive)
OCCOCCOCCOCCO,–,0.513% (inactive)

# From PubChem BioAssay (NCATS)
